Screening results: PubChem BioAssay, National Center for Advancing Translational Sciences (NCATS)
Many of the other results were omitted from the sample, so hits are more common in it than they were.
Pf Dd2 growth – blocks in vitro growth of P. falciparum Dd2; P. falciparum Dd2 growth, SYBR Green, 72 h; Potency, µM (doses to about 28.9 µM), for inactives: at the top dose activity, negative = inhibition, actives largely listed as inhibitors; hit rate 4.3% among 120,000; AID 1347417; active = well fitted inhibition curve with a large enough effect;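 note: plate controls were DMSO vehicle for no effect and reference drug for full effect; nearly all actives have a fitted effect of over 65% in size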
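Infected erythrocytes (Dd2, 0.3% parasitemia, 2.5% hematocrit final) are added to compound in RPMI-1640/Albumax II medium, grown 72 h at 37C in low oxygen, then lysed with saponin/Triton-X containing SYBR Green and read by fluorescence.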
Starred values were filed as active, the others as inactive; i = inactive; [ ] = another dose, or the depositor's remark. Potency is the fitted concentration of half-maximal effect.

SMILES | Pf Dd2 growth
Cc1nn(C(=O)c2ccc(Br)cc2)c(C)c1Sc1ccccc1 | i
Cc1cc(-c2ccccc2)nc(CN2CC[C@@](O)(C3CCC3)[C@H](C)C2)n1 | 10µM*
CCOC(=O)c1ccccc1NC(=O)CCc1nc(-c2ccc(C)cc2)no1 | 11.8%
COC1CCOC2(CCN(S(=O)(=O)c3ccccc3C)CC2)C1 (centres undefined) | -5.4%
COc1ccc(NC(=O)CSc2nc3nc(C)c(Cc4ccc(C)cc4)c(C)n3n2)cc1OC | i
CN1CCN(C(CNC(=O)c2cccc(F)c2)c2ccc3c(c2)OCO3)CC1 (centres undefined) | -23.1%
COc1ccc(-c2cc(N3CCCC(NC(=O)c4cccc(Br)c4)C3)n[nH]2)cc1 (centres undefined) | 10µM*
O=C(Nc1ccc2c(N3CCCCC3)ncnc2c1)c1ccsc1 | 7.08µM*
CCn1ncc(NC(=O)Cn2ncc3cc(-c4cccc(OC)c4)ccc32)n1 | -14.1%
COc1ccc(-n2nc(C3CCN(Cc4cccc5ccccc45)CC3)[nH]c2=O)cc1 | i
O=C(c1ccccc1F)N1CCC2(CC1)OCC(C(=O)N1CCCC1)N2C(=O)c1ccco1 (centres undefined) | 10.6%
CCC(CC)CN1CC[C@H](c2n[nH]c(C)n2)[C@H](NC(=O)C2CCOCC2)C1 | -18.0%
COc1ccc(-n2nc(C3CCN(Cc4cccn4C)CC3)[nH]c2=O)cc1 | 12.6µM*
Cc1ccccc1Cn1c2ccccc2c2cnn(CC(=O)NC3CCCCCC3)c(=O)c21 | 11.8%
COc1ccc2cc(CN3CCC(OC)CC3)c(-c3cccc(C)c3)nc2c1 | 10µM*
Cc1noc(C)c1CC(=O)NCC1CCN(c2cc(-c3ccccc3)[nH]n2)CC1 | i
COc1ccccc1Nc1cnc2ccc(-c3ccccc3OC)nn12 | -3.9%[44.1 µM]
Cc1ccc(N(CC(=O)NCc2ccc(F)cc2)S(=O)(=O)c2c(C)nn(C)c2C)cc1 | -0.3%
Cc1nn(-c2ccc(C(C)C)cc2)c(C)c1[C@@H]1C=C[C@@H](NCc2cccc(Cl)c2)C1 | -14.6%[44.1 µM]
CCN1c2cc(C(=O)Nc3ccc(C(C)C)cc3)ccc2C(=O)N2CCCCCC21 (centres undefined) | -11.2%
CC(C)C1=NS(=O)(=O)c2cc(NC(=O)c3ccco3)ccc2N1c1ccccc1 | i
O=C(NCC1CCN(Cc2cccc(Cl)c2)CC1)c1cc2ccc3cccnc3c2[nH]1 | 7.94µM*
Cc1ccccc1OCC(=O)Nc1ccc(-c2nc3ncccc3o2)cc1 | 1.0%
Cc1ccc(C(=O)NC2CCN(c3cc(-c4ccc(F)cc4)[nH]n3)C2)cc1 (centres undefined) | i
COc1cc(/C=C/c2nc3cc(Cl)ccc3c(=O)n2-c2ccc(C)cc2C)cc(OC)c1OC | i
SMILES | Pf Dd2 growth
CCCN1C(=O)c2[nH]nc(-c3ccc(F)cc3)c2C1c1ccccn1 (centres undefined) | -15.0%
CN1CC(=O)N(C2CCC2)Cc2c(NC3CCCC3)ncnc21 | -7.0%
COc1ccc(CNC(=O)N2CCC(c3noc(-c4cccnc4)n3)C2)cc1 (centres undefined) | i[5.79 µM]
O=C(c1ccc2c(c1)OCO2)N1CCn2c(nnc2C2CCNCC2)C1 | 4.1%
COc1ccc(C(=O)NCc2cn3ccc(C)cc3n2)cc1 | 40.6%
CCCCCC(=O)Nc1nc2c(s1)C[C@@H]1[C@](C)(CO)[C@H](O)CC[C@@]1(C)[C@@H]2CC(=O)Nc1cccc(O)c1 | 12.6µM*
COc1ccccc1-c1ccnc(N[C@H]2CO[C@H]3[C@@H]2OC[C@@H]3NC(=O)CCC(=O)O)n1 | 5.8%[44.1 µM]
CCN1C(=O)C2(c3ccccc31)c1c(oc3ccc(C)cc3c1=O)C(=O)N2CCCOC(C)C (centres undefined) | i
Cn1nc2n(c1=O)CCN(C(=O)C1(c3ccccc3)CCCC1)CC2 | -7.3%
O=C(NC1CCCC1)N1CCCCC1c1nc(-c2ccncc2)n[nH]1 (centres undefined) | -10.3%
CN(Cc1ccccc1)C(=O)CCNc1c(-c2cccc(F)c2)nc2cnccn12 | -7.6%
CC1=C[C@@H](CNC(=O)c2cnccn2)[C@H](C(C)C)C[C@H]1Cc1nc2ccccc2[nH]1 | i
CC1CCN(c2ncnc3c2nnn3C)CC1 | 55.9%
CCCNC(=O)[C@@H]1Cc2cn(Cc3c(C)noc3C)c3cccc(c23)[C@H](CC(C)C)N1 | 11.2µM*
Cc1noc(C)c1S(=O)(=O)N1CCCC(c2nc(C(C)C)no2)CCNC(=O)CC1 (centres undefined) | -15.5%
O=C(NC1CCCCC1)N1CCCC1c1nnc2n1CCNC2 (centres undefined) | 56.8%
CC(C(=O)NCC1CCN(Cc2ccccc2F)CC1)C1CCOCC1 (centres undefined) | -7.5%
CC1=C[C@@H](CNC(=O)NC2CCCCC2)[C@H](C(C)C)C[C@H]1Cc1nc2ccc(C)cc2[nH]1 | -18.5%[44.1 µM]
O=S(=O)(c1ccc(Cl)cc1)c1nc(-c2ccccc2F)oc1NCc1ccccc1 | i
COC1CCN(S(=O)(=O)N2C[C@H](c3ccc(C)o3)[C@@H](N)C2)CC1 | 11.2µM*
Cc1ccc(C(=O)N2CCC3(CC(c4cccc(C(F)(F)F)c4)=NO3)C2)cc1 (centres undefined) | -28.3%
CC(C)C(=O)N1CCC(N2CC(OCC3CC3)C23CCCCC3)CC1 (centres undefined) | 3.16µM*
CC(C)NC(=O)[C@H]1CN2CCC1C[C@@H]2Cn1cc(-c2ccc(F)cc2)nn1 (some centres undefined) | i
C1CCC2(CC1)C(OCC1CC1)CN2C1CCNCC1 (centres undefined) | 3.98µM*
CN1C(=O)Cc2ccccc2C1C(=O)N1CCN(c2ccc(F)cc2)CC1 (centres undefined) | -22.9%
SMILES | Pf Dd2 growth
CCOC(=O)c1cc(-c2ccccc2)n(-c2cccc(C(=O)N(CC)c3ccccc3)c2)c1C | i
CC1=C(C(=O)OC(C)(C)C)C(c2ccccc2)N2C(CC(=O)N3CCCC3)=CSC2=N1 (centres undefined) | -16.9%
Cc1cn2nnc(C(=O)NCCCc3ccccc3)c2c(=O)[nH]1 | -25.7%
CC(=O)N1CCN(C(=O)C[C@@H]2CCNC[C@@H]2Cc2cc(-c3ccccc3)on2)CC1 | i
Cc1ccc(-n2ncc(C(=O)N3CCN(c4ccccc4F)CC3)c2C2CCN(C(=O)OC(C)(C)C)CC2)cc1C | 2.9%
COCC(=O)Nc1cccc(C(=O)N(Cc2ccsc2)CC(C)C)c1 | -18.1%
COc1ccc(NC(=O)Cn2nc3n(c2=O)CCCCC3)cc1OC | i
CCOc1ccc(CNC(=O)CCC(=O)N2CC3CCCN3c3ccccc32)cc1 (centres undefined) | 12.6µM*
COC1CCN(c2ccc(C(=O)NCCCn3ccnc3C(C)C)cn2)CC1 | -18.6%
COc1ccccc1-c1cc(C(=O)N2CCOCC2)nn2cnnc12 | 20.2%
COc1ccc(CN2C(=O)[C@@H]3C[C@@H](O)CN3C3(CN(Cc4ccccn4)C3)C2=O)cc1 | i
CCc1ccc(C2NC(=O)c3[nH]nc(-c4cccc(OC)c4)c32)cc1 (centres undefined) | -10.3%
COc1ccc(CN2C(=O)c3oc4ccccc4c(=O)c3C2c2ccc(O)cc2)cc1 (centres undefined) | -28.4%
COc1ccc(-c2cc(N3CCC(NC(=O)c4ccc(F)cc4Cl)CC3)n[nH]2)cc1 | i
COc1ccc(-c2nnc3ccc(NC(C)C)nn23)nc1 | i
CCOC(=O)c1ccc(NC(=O)c2cn(-c3ccccc3)nc2-c2ccc(Br)cc2)cc1 | 0.6%
